Only some compounds are listed: those with a hit (about 4.8% of all), similar ones and a draw of the others.
Hsp70 act = Hsp70 transcriptional activation, primary screen; actives 0.04% (n = 200,000); AID 1203; activation, % at 10 µM; HeLa Hsp70 promoter luciferase reporter, luminescence; scaled: vehicle 0, proteasome-inhibitor control 100%;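 active = activation above the mean across all tested compounds plus 3 SD, cutoff set per campaign, cut at about 5.5% in these data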;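 note: 100% = MG132 at 30 µM as the positive control and 0% = DMSO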
STAT1 activator = STAT1 signaling activation | NIH 3T3 STAT1-luciferase reporter, IFN-gamma, luminescence; 100% = IFN-gamma alone, no compound | activation (% of control), % at 5.5 µM | actives 2.6% (n = 200,000);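 active = activation above the screen-wide mean activation plus 3 SD, cut at about 130% in these data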;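 note: raw ratio to IFN-gamma control signal so 100% means no change and 0% no light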
NF-kB neuron act = raises NF-kB expression in human neuronal cells | NF-kB reporter expression; active compounds read high | fold change at 12.5 µM | actives 1.6% (n = 190,000) | AID 1239; in the data active = fold change above about 3.3
Wee1 stabilizer = blocks degradation of human Wee1 kinase; P30291; HeLa Luc-Wee1K328M stability, luciferase luminescence; 100% = proteasome inhibitor MG132 effect; reporter increase, % at 5 µM; actives 1.2% (n = 220,000); AID 1321;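 active = activation above the mean of all tested compounds plus 3 SD, set per screening run, cut at about 8.8% in these data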;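 note: cells exposed to compound for 20 h before luminescence read; 0% = DMSO alone and 100% = MG132 at 30 µM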
Target sequence (P30291 whole entry K328M): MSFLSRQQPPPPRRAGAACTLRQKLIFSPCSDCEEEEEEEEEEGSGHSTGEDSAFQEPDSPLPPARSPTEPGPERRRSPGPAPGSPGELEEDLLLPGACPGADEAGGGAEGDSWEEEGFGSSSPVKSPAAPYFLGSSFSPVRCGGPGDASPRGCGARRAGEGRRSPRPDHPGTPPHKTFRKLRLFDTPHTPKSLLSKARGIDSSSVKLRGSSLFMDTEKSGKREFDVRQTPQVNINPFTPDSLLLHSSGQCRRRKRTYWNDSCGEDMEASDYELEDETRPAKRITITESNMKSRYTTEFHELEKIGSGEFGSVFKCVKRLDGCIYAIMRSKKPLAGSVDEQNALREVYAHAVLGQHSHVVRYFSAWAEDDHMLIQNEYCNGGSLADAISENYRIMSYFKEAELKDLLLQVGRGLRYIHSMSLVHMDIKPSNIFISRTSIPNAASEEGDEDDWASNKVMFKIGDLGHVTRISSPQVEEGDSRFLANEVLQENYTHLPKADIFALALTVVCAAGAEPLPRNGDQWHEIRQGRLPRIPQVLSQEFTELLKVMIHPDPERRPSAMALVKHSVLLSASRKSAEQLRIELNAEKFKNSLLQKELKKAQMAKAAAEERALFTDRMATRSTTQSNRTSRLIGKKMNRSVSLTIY
APP 5'UTR act = activates APP 5'UTR luciferase reporter | SH-SY5Y APP 5'UTR luciferase reporter, luminescence; zero percent = DMSO vehicle wells | activation, % at 2 µM | actives 1% (n = 190,000) | AID 1276;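 active = activation above a set limit, based on mean plus 3 SD of controls, cut at about 140% in these data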
APP 5UTR inh = APP translation inhibition; AID 1285; inhibition, % at 2 µM; SH-SY5Y APP 5'UTR-luciferase reporter, luminescence; actives 0.82% (n = 190,000);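 active = inhibition above a set limit, derived from the sample mean plus 3 SD, cut at about 45% in these data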
STAT1 activ conf = confirmation of STAT1 signaling activators | NIH 3T3 STAT1-luciferase reporter, IFN-gamma potentiation, luminescence; 100% = IFN-gamma EC80 alone, no compound | activation (% of control), % at 5.7 µM | shares compounds with STAT1 activator | actives 97% (n = 1,200);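 active = activation above a set limit carried over from the earlier primary STAT1 screen, cut at about 140% in these data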;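 note: simple ratio to median IFN-gamma plus DMSO wells so 0% means no light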
NFkB act = counter-screen for STAT1 activators: NF-kappaB activation. AID 1306. shares compounds with STAT1 activator. actives 43% (n = 1,200). activation (% of control), % at 5.7 µM. HEK293T NF-kB luciferase reporter, TNF-alpha stimulated, luminescence; 100% = TNF-alpha with vehicle only;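 active = activation above the mean of solvent-only control wells plus 3 SD, set per campaign, cut at about 130% in these data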;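 note: TNF-alpha given at a submaximal dose yielding about 80% of full reporter signal; values are well signal over median control so 100% means no change and 0% no light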
STAT3 act 2 = activates human STAT3, counter-screen to STAT1 activators. AID 1316. U3A cells STAT3-luciferase reporter, IL-6, luminescence; cells lack STAT1; 100 = IL-6 alone, no compound effect. activation (% of control), % at 5.7 µM. shares compounds with STAT1 activator. actives 46% (n = 1,200);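 active = activation above the solvent-only control well mean plus 3 SD, set per plate batch, cut at about 110% in these data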;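 note: 0% = no luminescence and 100% = median IL-6 plus DMSO wells; higher means more STAT3 reporter activation so hits are non-selective activators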
Active calls of the source: *.

Screening Cc1cc(C)n(-c2ccc(C(=O)Nc3nc4ccccc4s3)cc2)n1 returned Hsp70 act 0, STAT1 activator 174*, NF-kB neuron act 3.9*, Wee1 stabilizer -1, APP 5'UTR act 109, APP 5UTR inh -109, STAT1 activ conf 225*, NFkB act 141* and STAT3 act 2 105.
`Fc1ccc(-n2nnc(-c3ccnc4ccccc34)n2)cc1` gave Hsp70 act 0, STAT1 activator 171*, NF-kB neuron act 4.8*, Wee1 stabilizer 0, APP 5'UTR act 142*, APP 5UTR inh -142, STAT1 activ conf 203*, NFkB act 139* and STAT3 act 2 117*.
`COc1ccc(CNc2ccc(C(=O)O)cc2)cc1` gave Hsp70 act 0, STAT1 activator 105, NF-kB neuron act 1.3, Wee1 stabilizer 0, APP 5'UTR act 12 and APP 5UTR inh -12.
For CCN(Cc1ccccc1)c1ccc(/C=N/NS(=O)(=O)c2ccc(C)c([N+](=O)[O-])c2)cc1 the results were Hsp70 act 0, STAT1 activator 101, NF-kB neuron act 0.88, Wee1 stabilizer -1, APP 5'UTR act -16 and APP 5UTR inh 16.
Screening CCC(C)NC(=O)c1ccc(CSCc2cccc(F)c2)o1 (centres undefined) returned Hsp70 act 0, STAT1 activator 101, NF-kB neuron act 0.95, Wee1 stabilizer 3, APP 5'UTR act 8 and APP 5UTR inh -8.
For Cc1cccc(C)c1N(CC(=O)NN=C1CCCCCC1)S(C)(=O)=O the results were Hsp70 act 0, STAT1 activator 106, NF-kB neuron act 1.2, Wee1 stabilizer 5, APP 5'UTR act 16 and APP 5UTR inh -16.
`CCOC(=O)/C=C/COc1ccccc1[N+](=O)[O-]` gave Hsp70 act 0, STAT1 activator 154*, NF-kB neuron act 2.1, Wee1 stabilizer -5, APP 5'UTR act 40, APP 5UTR inh -40, STAT1 activ conf 146*, NFkB act 119 and STAT3 act 2 100.
`Nc1nc2ccccc2n1/N=C/c1ccc(-c2ccccc2)o1` gave Hsp70 act 0, STAT1 activator 155*, NF-kB neuron act 1.7, Wee1 stabilizer 0, APP 5'UTR act 94, APP 5UTR inh -94, STAT1 activ conf 160*, NFkB act 121 and STAT3 act 2 99.
Screening O=C1C(C=Nc2ccccc2)=C(O)c2ccccc21 returned Hsp70 act 0, STAT1 activator 163*, NF-kB neuron act 2.6, Wee1 stabilizer -2, APP 5'UTR act 103, APP 5UTR inh -103, STAT1 activ conf 244*, NFkB act 125 and STAT3 act 2 126*.
O=C(/C=C/c1cccc(F)c1)Nc1nccs1 was read as Hsp70 act 0, STAT1 activator 151*, NF-kB neuron act 3.6*, Wee1 stabilizer 5, APP 5'UTR act 104, APP 5UTR inh -104, STAT1 activ conf 175*, NFkB act 137* and STAT3 act 2 112*.
O=C(/C=C/c1ccco1)Nc1ccccc1N1CCOCC1 was read as Hsp70 act 0, STAT1 activator 101, NF-kB neuron act 1.4, Wee1 stabilizer -2, APP 5'UTR act -9 and APP 5UTR inh 9.
N=c1oc2cc(O)ccc2cc1C(=O)Nc1nc2ccccc2s1 was read as Hsp70 act 0, STAT1 activator 168*, NF-kB neuron act 1.6, Wee1 stabilizer 0, APP 5'UTR act 178*, APP 5UTR inh -178, STAT1 activ conf 195*, NFkB act 112 and STAT3 act 2 152*.
Clc1ccc(-c2ncc3ccccn23)cc1 was read as Hsp70 act 0, STAT1 activator 127, NF-kB neuron act 1.1, Wee1 stabilizer -1, APP 5'UTR act 65 and APP 5UTR inh -65.
`Cc1cccc(Nc2nc(-c3cccs3)cs2)n1` gave Hsp70 act 0, STAT1 activator 179*, NF-kB neuron act 11*, Wee1 stabilizer 18*, APP 5'UTR act 208*, APP 5UTR inh -208, STAT1 activ conf 261*, NFkB act 147* and STAT3 act 2 144*.
`Cc1ccc(-n2nnc(-c3ccnc4ccccc34)n2)cc1` gave Hsp70 act 0, STAT1 activator 156*, NF-kB neuron act 4.2*, Wee1 stabilizer 3, APP 5'UTR act 111, APP 5UTR inh -111, STAT1 activ conf 183*, NFkB act 136* and STAT3 act 2 104.
Screening CCCOC(=O)c1ccc(-c2ccc(C=O)o2)cc1 returned Hsp70 act 0, STAT1 activator 162*, NF-kB neuron act 4.8*, Wee1 stabilizer 2, APP 5'UTR act 105, APP 5UTR inh -105, STAT1 activ conf 217*, NFkB act 132 and STAT3 act 2 104.
CCC(C)NC(=O)c1cc2cc3ccc(OC)cc3nc2s1 (centres undefined) was read as Hsp70 act 0, STAT1 activator 153*, NF-kB neuron act 5*, Wee1 stabilizer 9.0*, APP 5'UTR act 214*, APP 5UTR inh -214, STAT1 activ conf 252*, NFkB act 130 and STAT3 act 2 102.
CCOC(=O)c1cnc2c(-c3ccccc3)cnn2c1N was read as Hsp70 act 0, STAT1 activator 186*, NF-kB neuron act 7.4*, Wee1 stabilizer 2, APP 5'UTR act 124, APP 5UTR inh -124, STAT1 activ conf 246*, NFkB act 119 and STAT3 act 2 99.
`Brc1csc(/C=N/Nc2nc3ccccc3s2)c1` gave Hsp70 act 0, STAT1 activator 190*, NF-kB neuron act 4.4*, Wee1 stabilizer 8.9*, APP 5'UTR act 162*, APP 5UTR inh -162, STAT1 activ conf 248*, NFkB act 149* and STAT3 act 2 134*.
Cc1ccccc1Nc1n[nH]c(C)c1[N+](=O)[O-] was read as Hsp70 act 0, STAT1 activator 103, NF-kB neuron act 1.4, Wee1 stabilizer 1, APP 5'UTR act 7 and APP 5UTR inh -7.
Screening CCOc1ccc(N=C2NC(=O)S/C2=C\c2ccc(Cl)cc2)cc1 returned Hsp70 act 0, STAT1 activator 98, NF-kB neuron act 1.1, Wee1 stabilizer -1, APP 5'UTR act 0 and APP 5UTR inh 0.

Source: PubChem (several laboratories)
